Experimental data published in PubChem BioAssay (NCI).
This is part of a sample that, as a whole, favours compounds with a hit. Of some 83,000 tested, about 20% had one in any assay.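 Compound tested at a single concentration for 48 hours in 96-well plates; a percent growth value below 10 was scored as active.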 Calls of active or inactive are those of the source.

Assays:
Assay in all cases: NCI-60 one-dose screen, 48 h (100 = growth as untreated, 0 = no growth, -100 = all killed)
HCT-15 colon = details: 10 µM unless noted
HT29 colon = details: 10 µM unless noted
SNB-75 CNS = details: 10 µM unless noted
SNB-19 CNS = details: 10 µM unless noted
U251 CNS = details: 10 µM unless noted
PC-3 prostate = details: 10 µM unless noted
SK-MEL-5 melanoma = details: 10 µM unless noted
UACC-62 melanoma = details: 10 µM unless noted
LOX IMVI melanoma = details: 10 µM
SK-MEL-28 melanoma = details: 10 µM unless noted
SN12C renal = details: 10 µM unless noted
UO-31 renal = details: 10 µM unless noted
TK-10 renal = details: 10 µM unless noted
ACHN renal = details: 10 µM unless noted
CAKI-1 renal = details: 10 µM unless noted
A498 renal = details: 10 µM unless noted
CCRF-CEM leukemia = details: 10 µM unless noted
MOLT-4 leukemia = details: 10 µM unless noted
SK-MEL-2 melanoma = details: 10 µM unless noted
EKVX NSCLC = details: 10 µM unless noted

Measured: growth

CCCCC(C=O)(C=C=C(C)C)CC (configuration not stated)
inactive: HCT-15 colon 98.2% | HT29 colon 109% | SNB-75 CNS 87.3% | SNB-19 CNS 102% | U251 CNS 96.8% | PC-3 prostate 92.6% | SK-MEL-5 melanoma 104% | UACC-62 melanoma 95.8% | LOX IMVI melanoma 96.8% | SK-MEL-28 melanoma 101% | SN12C renal 102% | UO-31 renal 93.4% | TK-10 renal 104% | ACHN renal 99.3% | CAKI-1 renal 98.2% | A498 renal 82% | CCRF-CEM leukemia 88.5% | MOLT-4 leukemia 97%

O=C1C=CC(=O)N1c1cccc2c1CCCC2
active: CCRF-CEM leukemia 9.65%
inactive: HCT-15 colon 98.4% | HT29 colon 102% | SNB-75 CNS 85.9% | SNB-19 CNS 92.6% | U251 CNS 98.2% | PC-3 prostate 98.9% | SK-MEL-5 melanoma 102% | UACC-62 melanoma 99.3% | LOX IMVI melanoma 107% | SK-MEL-28 melanoma 99.1% | UO-31 renal 87.9% | TK-10 renal 102% | ACHN renal 79.3% | CAKI-1 renal 82.3% | A498 renal 96.2% | MOLT-4 leukemia 74.2%

COC1=CC(=O)c2c(O)c3c(c(O)c2C1=O)CC(C)(O)OC3 (configuration not stated)
active: HCT-15 colon 0.909% | HT29 colon -10.8% | SNB-19 CNS 7.01% | PC-3 prostate 8.93% | SK-MEL-5 melanoma -92.4% | UACC-62 melanoma -14.2% | SK-MEL-2 melanoma -6.4%
inactive: SNB-75 CNS 41.8% | U251 CNS 17.3% | LOX IMVI melanoma 11.4% | EKVX NSCLC 23.2% | SN12C renal 34.7% | UO-31 renal 33.8% | TK-10 renal 66.1% | ACHN renal 27.6% | CAKI-1 renal 34.4% | A498 renal 68.3% | CCRF-CEM leukemia 19.5% | MOLT-4 leukemia 14.5%

CC1=CC(=NC(=O)CBr)C=C/C1=N\S(=O)(=O)c1ccccc1
active: LOX IMVI melanoma 9.2%
inactive: HCT-15 colon 36.6% | HT29 colon 39.9% | SNB-75 CNS 67.6% | SNB-19 CNS 98.2% | U251 CNS 67.3% | PC-3 prostate 77.5% | SK-MEL-5 melanoma 57.1% | UACC-62 melanoma 66.7% | SK-MEL-28 melanoma 73.1% | UO-31 renal 73.1% | TK-10 renal 79.2% | A498 renal 97.2% | CCRF-CEM leukemia 12.2% | MOLT-4 leukemia 43.7%

COc1ccc2c(c1OC)OCC(CN(C)C)C2=O (configuration not stated)
inactive: HT29 colon 73.3% | SNB-75 CNS 93.4% | SNB-19 CNS 99.1% | U251 CNS 103% | PC-3 prostate 98.3% | SK-MEL-5 melanoma 101% | UACC-62 melanoma 95.9% | LOX IMVI melanoma 87% | SK-MEL-2 melanoma 112% | EKVX NSCLC 99.4% | SN12C renal 98.5% | TK-10 renal 90.7% | CAKI-1 renal 94.4% | A498 renal 104% | CCRF-CEM leukemia 60% | MOLT-4 leukemia 61.1%
active: HCT-15 colon -58.5% | UO-31 renal -72.5%

CC1C(c2ccccc2)OCCN1C(=S)Nc1ccc(S(=O)(=O)N2CCCCC2)cc1 (configuration not stated)
inactive: HCT-15 colon 97.2% | HT29 colon 87.5% | SNB-75 CNS 100% | SNB-19 CNS 102% | U251 CNS 93% | PC-3 prostate 97.7% | SK-MEL-5 melanoma 88.7% | UACC-62 melanoma 88.9% | LOX IMVI melanoma 58.9% | SK-MEL-28 melanoma 108% | EKVX NSCLC 92.1% | SN12C renal 96.1% | UO-31 renal 94.5% | TK-10 renal 116% | ACHN renal 96.4% | CAKI-1 renal 36.4% | A498 renal 99.3% | CCRF-CEM leukemia 81% | MOLT-4 leukemia 99.5%

Oc1c(C(Nc2ccccc2)c2ccccc2)ccc2cccnc12 (configuration not stated)
inactive: HCT-15 colon 29.4% | HT29 colon 44.5% | SNB-75 CNS 70.8% | SNB-19 CNS 46.8% | U251 CNS 25.7% | PC-3 prostate 28.9% | SK-MEL-5 melanoma 19.7% | UACC-62 melanoma 31.4% | LOX IMVI melanoma 31.6% | SK-MEL-28 melanoma 53.3% | SN12C renal 54.6% | UO-31 renal 36.9% | TK-10 renal 49.4% | ACHN renal 42.9% | CAKI-1 renal 29.1% | A498 renal 78.7% | CCRF-CEM leukemia 17.7% | MOLT-4 leukemia 21.2%

CCC(C)C(N)C(=O)NC(CC(N)=O)C(=O)NC(CC(C)C)C(=O)NC(CCCCN)C(=O)NC(C)C(=O)NC(CC(C)C)C(=O)NC(C)C(=O)NC(C)C(=O)NC(CC(C)C)C(=O)NC(C)C(=O)NC(CCCCN)C(=O)NC(CCCCN)C(=O)NC(C(=O)NC(CC(C)C)C(N)=O)C(C)CC (configuration not stated)
inactive: HCT-15 colon 101% | HT29 colon 105% | SNB-75 CNS 85.3% | SNB-19 CNS 98.1% | U251 CNS 69.9% | PC-3 prostate 80.5% | LOX IMVI melanoma 101% | SK-MEL-2 melanoma 115% | SN12C renal 89.5% | UO-31 renal 97.4% | TK-10 renal 106% | CAKI-1 renal 85.3% | CCRF-CEM leukemia 83.8% | MOLT-4 leukemia 94%
active: SK-MEL-5 melanoma 3.42% | UACC-62 melanoma 9.79%

CN=C(N)N/N=C(\c1ccccc1)c1ccc(Br)cc1
active: HT29 colon -7.67% | SNB-75 CNS 9.3% | U251 CNS -9.13% | SK-MEL-5 melanoma -36.7% | LOX IMVI melanoma 0.411% | UO-31 renal 0.0982% | CAKI-1 renal 0.888% | A498 renal -19.2% | CCRF-CEM leukemia 2.24% | MOLT-4 leukemia -14%
inactive: HCT-15 colon 12.4% | SNB-19 CNS 62.2% | PC-3 prostate 12.6% | UACC-62 melanoma 33.8% | SK-MEL-28 melanoma 48% | SN12C renal 16.2% | TK-10 renal 21.6% | ACHN renal 21.5%

Clc1ccccc1C(c1ccccc1)(c1ccccc1)n1ccnc1
active: SK-MEL-5 melanoma -87%
inactive: HCT-15 colon 22.9% | HT29 colon 27.4% | SNB-75 CNS 44.1% | SNB-19 CNS 58.4% | U251 CNS 42% | PC-3 prostate 19.6% | UACC-62 melanoma 40.8% | LOX IMVI melanoma 36% | SK-MEL-28 melanoma 55.5% | EKVX NSCLC 25.9% | SN12C renal 48.2% | UO-31 renal 12.1% | ACHN renal 32.7% | CAKI-1 renal 20.6% | A498 renal 58.7% | CCRF-CEM leukemia 21.5% | MOLT-4 leukemia 17.3%

CCSc1nc2ccccc2o1
inactive: HCT-15 colon 102% | HT29 colon 113% | SNB-75 CNS 88.2% | SNB-19 CNS 99.9% | U251 CNS 101% | PC-3 prostate 92.3% | SK-MEL-5 melanoma 108% | UACC-62 melanoma 102% | LOX IMVI melanoma 103% | SK-MEL-28 melanoma 113% | SN12C renal 88.9% | UO-31 renal 79.4% | TK-10 renal 102% | ACHN renal 99% | CAKI-1 renal 87.9% | A498 renal 83.6% | CCRF-CEM leukemia 97.5% | MOLT-4 leukemia 100%

CC(=O)OC1CC2CCC1(C)C2(C)C (configuration not stated)
inactive: HCT-15 colon 98.9% | HT29 colon 96% | SNB-75 CNS 93.5% | SNB-19 CNS 103% | U251 CNS 103% | PC-3 prostate 93.2% | SK-MEL-5 melanoma 106% | UACC-62 melanoma 92.6% | LOX IMVI melanoma 101% | SK-MEL-28 melanoma 105% | EKVX NSCLC 102% | SN12C renal 98.6% | UO-31 renal 87.3% | TK-10 renal 106% | ACHN renal 96.7% | CAKI-1 renal 92.6% | A498 renal 108% | MOLT-4 leukemia 112%

CCCCCCN(CCCCCC)CCCNc1nccc2ccccc12
inactive: HCT-15 colon 17% | SNB-75 CNS 33.5% | SNB-19 CNS 20.3% | PC-3 prostate 20.4% | UACC-62 melanoma 21.8% | SK-MEL-28 melanoma 13.1% | SN12C renal 18.7% | UO-31 renal 15.2% | TK-10 renal 39.8% | ACHN renal 19.2% | CAKI-1 renal 21.4% | CCRF-CEM leukemia 12.4% | MOLT-4 leukemia 11.8%
active: HT29 colon -11.6% | U251 CNS 9.66% | SK-MEL-5 melanoma -91.3% | LOX IMVI melanoma -39.3%

N#CC(=C1SCS1)[N+](=O)[O-]
active: HT29 colon 1.29% | SK-MEL-5 melanoma 5.48% | TK-10 renal 3.93% | CCRF-CEM leukemia 2.01% | MOLT-4 leukemia 3.81%
inactive: HCT-15 colon 12.3% | SNB-75 CNS 40.5% | SNB-19 CNS 41.2% | U251 CNS 14.4% | PC-3 prostate 28.8% | UACC-62 melanoma 38.1% | LOX IMVI melanoma 17% | SK-MEL-28 melanoma 37.8% | EKVX NSCLC 63.7% | SN12C renal 28% | UO-31 renal 32.3% | A498 renal 59.3%

Cc1onc(-c2ccccc2)c1C(=O)N/N=C/c1cc(Cl)cc(Cl)c1O
inactive: HCT-15 colon 25.6% | HT29 colon 42.2% | SNB-75 CNS 61.4% | SNB-19 CNS 43.8% | U251 CNS 25% | PC-3 prostate 46.2% | UACC-62 melanoma 10.9% | LOX IMVI melanoma 11.2% | SK-MEL-28 melanoma 51.3% | SN12C renal 33.1% | TK-10 renal 40.1% | ACHN renal 22.1% | A498 renal 81.2% | CCRF-CEM leukemia 21.9% | MOLT-4 leukemia 19.2%
active: SK-MEL-5 melanoma 9.32% | UO-31 renal 1.5% | CAKI-1 renal 8.2%

O=C(C[P+](c1ccccc1)(c1ccccc1)c1ccccc1)c1ccccc1
inactive: HCT-15 colon 97.5% | HT29 colon 87.4% | SNB-75 CNS 83.6% | SNB-19 CNS 94.4% | U251 CNS 96.7% | PC-3 prostate 74.7% | SK-MEL-5 melanoma 104% | UACC-62 melanoma 79.5% | LOX IMVI melanoma 70.6% | SK-MEL-28 melanoma 109% | SN12C renal 87.9% | UO-31 renal 71.8% | TK-10 renal 94.4% | ACHN renal 94.3% | CAKI-1 renal 84.5% | A498 renal 79.8% | CCRF-CEM leukemia 90.5% | MOLT-4 leukemia 92.3%
